In test [1] the target is Lysosomal acid glucosylceramidase (Homo sapiens) (UniProt P04062). Kind of test: Glucocerebrosidase-p2 (AID 348; in the data active = potency below about 10 µM; note: potency is the fitted concentration of half-maximal effect). To be noted: purified GBA, blue fluorogenic substrate, 40 min. A digest of the protocol:
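Compounds titrated from 0.6 nM upwards against 0.2 nM enzyme in pH 5.9 citric acid/KH2PO4, taurocholate, tween-20; blue fluorogenic substrate 80 uM, 40 min room temperature, stopped and read Ex 365/Em 440 for AC50.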

Test [2] can be described thus: AP1 Signaling Pathway (AID 357).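 Note: ME-180 reporter cells stimulated with EGF at its EC50 level; % is set by controls: 0 for no effect and ±100 for the full control effect.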 To be noted: ME-180 AP-1-bla reporter, EGF-induced, beta-lactamase ratio, 5 h; at 7.69 µM (top of the series) unless noted. A digest of the protocol:
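Read-out was the 460nm/530nm emission ratio (excitation 405nm) after CCF4 loading for 2.5 hours at room temperature. Cells carried an AP-1-driven beta-lactamase reporter, were stimulated with EC50 EGF plus compound for 5 hours, and AC50 values came from titrations.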

The target in test [3] is Cytochrome P450 1A2 (Homo sapiens) (UniProt P05177). Kind of test: p450-cyp1a2 (AID 410; calls by dose curve; note: potency is the fitted concentration of half-maximal effect). To be noted: recombinant CYP1A2, luciferin-ME demethylation, luminescence; series mostly up to 11.4 µM. A digest of the protocol: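 Luminescent readout of luciferin formed from Luciferin-ME by human CYP1A2; data normalized against complete inhibition by 57 uM furafylline. Enzyme 20nM, substrate 100uM at Km, 100mM KPO4 buffer, 60 min reaction at room temperature.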
Chain of Cytochrome P450 1A2 (Homo sapiens) (P05177 whole entry, looked up): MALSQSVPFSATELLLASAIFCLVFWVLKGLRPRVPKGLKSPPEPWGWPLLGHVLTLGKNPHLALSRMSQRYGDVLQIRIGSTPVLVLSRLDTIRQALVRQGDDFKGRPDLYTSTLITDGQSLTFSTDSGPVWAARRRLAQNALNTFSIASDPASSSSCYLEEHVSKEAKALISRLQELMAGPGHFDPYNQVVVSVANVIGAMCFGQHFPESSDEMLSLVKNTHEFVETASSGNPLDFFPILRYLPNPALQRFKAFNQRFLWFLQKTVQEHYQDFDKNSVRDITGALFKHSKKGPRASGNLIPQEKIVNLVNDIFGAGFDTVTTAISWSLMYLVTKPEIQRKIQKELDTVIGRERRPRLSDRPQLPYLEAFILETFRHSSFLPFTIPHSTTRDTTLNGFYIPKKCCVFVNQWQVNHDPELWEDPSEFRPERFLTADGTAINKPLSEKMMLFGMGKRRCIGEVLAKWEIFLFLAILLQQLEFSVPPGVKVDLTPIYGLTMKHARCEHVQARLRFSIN

Test [4] is described as follows: Stat Signaling Pathway (AID 446).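 Note: ME-180 cervical cancer cells given 40 pM IL-6 alongside compound; SIE-controlled beta-lactamase reporter measured as 460/530 nm FRET emission ratio; % is set by controls: 0 for no effect and ±100 for the full control effect.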 To be noted: ME-180 SIE beta-lactamase reporter, IL-6 stimulated, 5 h; at 7.69 µM (top of the series) unless noted. A digest of the protocol: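 ME-180 cells carrying a SIE-driven beta-lactamase reporter are stimulated with 40 pM IL-6 for 5 h at 37C in the presence of compound. The 460/530 nm FRET substrate ratio is read after 2.5 h at RT. Data are normalised to 300 pM IL-6 and to 125 nM JAK inhibitor controls.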

Test [5] concerns the target Glucocorticoid receptor (Homo sapiens) (UniProt P04150). The test can be described thus: GR-GFP Redistribution (AID 450;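 active = compounds whose dose series gives a full or clear partial fitted curve of increased nuclear translocation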; note: potency is the fitted concentration of half-maximal effect). To be noted: U2OS GR-GFP nuclear translocation, laser cytometry, 2 h.
Test [6] shares this target. Kind of test: GR-EFC Redistribution (AID 451; calls by dose curve; note: potency is the fitted concentration of half-maximal effect). To be noted: CHO-K1 GR-EFC translocation, beta-gal luminescence, 2 h. The procedure, abridged: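 CHO-K1 cells expressing nuclear EA and GR-ED fragments of b-gal; compounds titrated up to 46 uM final, 2 h at 37 C. GR nuclear translocation read as complemented b-gal luminescence after 1 h RT detection.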
The target in test [7] is Mitogen-activated protein kinase 10 (Mus musculus) (UniProt Q61831). The test can be described thus: JNK3 AlphaScreen Assay (AID 530).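 Note: kinase came from lysate of stimulated human HepG2 cells; signal reports phosphorylation of biotinylated GST-cJun 1-79 at Ser73 with 10 µM ATP; % is set by controls: 0 for no effect and ±100 for the full control effect.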 To be noted: JNK3 lysate, c-Jun phosphorylation; series mostly up to 11.4 µM. The procedure, abridged: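 Pre-activated (IL-1β/TNFα) JNK3 in HepG2 lysates phosphorylates biotin-GST-cJun(1-79), 10 uM ATP; anti-phospho-cJun(Ser73) AlphaScreen read at room temperature, pH 7.6 Tris buffer. Compounds pre-incubated 15 min as titrations.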

Test [8] has as its target 3',5'-cyclic-AMP phosphodiesterase 4B (Homo sapiens) (UniProt Q07343). Kind of test: qHTS Assay for Inhibitors of PDE-IV (AID 607; active = well fitted activation curve with a large enough effect in the main read-out, with a control signal flat, not every such curve was filed as active; note: % of control where 0% means no effect). To be noted: HEK293 ACTOne CNG channel cells, membrane potential fluorescence; series mostly up to 22.9 µM. The procedure, abridged: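 HEK293 ACTOne cells with CNG channel (1000/well), endogenous PDE4; membrane potential dye, compounds up to 22.9 uM final. Fluorescence Ex 535/Em 590; RO 20-1724 (100 uM final) as reference.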
(Quantitative high-throughput screening tests each substance at several concentrations.)

Test [9] has as its target Cytochrome P450 2C9 (Homo sapiens) (UniProt P11712). The test can be described thus: qHTS Assay for Inhibitors and Substrates of Cytochrome P450 2C9 (AID 883; active = well fitted curve in the direction sought with a large enough effect; an effect the other way counts as inactive or inconclusive; note: potency is the fitted concentration of half-maximal effect; nearly all actives have a fitted effect of over 60% in size). To be noted: recombinant CYP2C9, luciferin-H luminescence, 60 min; series mostly up to 11.4 µM. The procedure, abridged:
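Signal: luciferase luminescence reporting luciferin produced by CYP2C9. Conditions: 10nM enzyme, Luciferin-H 100uM at KM, 25mM KPO4, 37C, 60 min NADPH-driven reaction. Reference: 57uM sulphaphenazole as 100% inhibition.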

For test [10], the target named is Cytochrome P450 3A4 (Homo sapiens) (UniProt P08684). Kind of test: qHTS Assay for Activators of Cytochrome P450 3A4 (AID 885; active = well fitted curve in the direction sought with a large enough effect; an effect the other way counts as inactive or inconclusive; note: nearly all actives have a fitted effect of over 65% in size). To be noted: recombinant CYP3A4, Luciferin-PPXE luminescence, 60 min; series mostly up to 11.4 µM. A digest of the protocol: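 Human CYP3A4 (20 nM) with Luciferin-PPXE at 25 uM (its KM) in 200 mM KPO4; 10 min compound preincubation, then NADPH regeneration and 60 min reaction at RT. Luciferin read by luminescence; normalized to 57 uM ketoconazole full inhibition.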
Chain of Cytochrome P450 3A4 (Homo sapiens) (P08684 whole entry, looked up): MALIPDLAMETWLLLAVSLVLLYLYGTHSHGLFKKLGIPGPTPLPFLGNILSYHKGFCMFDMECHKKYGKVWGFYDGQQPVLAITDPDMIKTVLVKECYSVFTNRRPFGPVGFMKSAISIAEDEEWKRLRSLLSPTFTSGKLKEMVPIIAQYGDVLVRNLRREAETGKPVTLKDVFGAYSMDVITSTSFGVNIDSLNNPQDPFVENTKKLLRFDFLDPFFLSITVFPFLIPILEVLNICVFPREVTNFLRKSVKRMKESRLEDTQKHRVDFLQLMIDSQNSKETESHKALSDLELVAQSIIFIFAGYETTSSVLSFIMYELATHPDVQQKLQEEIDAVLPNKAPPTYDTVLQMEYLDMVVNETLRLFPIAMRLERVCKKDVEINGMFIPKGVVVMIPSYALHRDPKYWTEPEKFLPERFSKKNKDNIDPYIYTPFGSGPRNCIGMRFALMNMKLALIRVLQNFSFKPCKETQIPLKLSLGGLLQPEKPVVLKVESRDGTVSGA

Test [11] concerns the target Cytochrome P450 2D6 (Homo sapiens) (UniProt P10635). The test can be described thus: qHTS Assay for Inhibitors and Substrates of Cytochrome P450 2D6 (AID 891; active = well fitted curve in the direction sought with a large enough effect; an effect the other way counts as inactive or inconclusive; note: potency is the fitted concentration of half-maximal effect; nearly all actives have a fitted effect of over 60% in size). To be noted: recombinant CYP2D6, luciferin-ME EGE luminescence; series mostly up to 11.4 µM. The procedure, abridged: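 Human CYP2D6 (5 nM) with 30 uM Luciferin-ME EGE (at Km) in 100 mM KPO4, compound preincubated 10 min, then NADPH regeneration system for 60 min at room temperature. Luciferin read by luminescence; normalized to 1.43 uM quinidine.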

Test [12] deals with Cytochrome P450 2C19 (Homo sapiens) (UniProt P33261). Kind of test: qHTS Assay for Inhibitors and Substrates of Cytochrome P450 2C19 (AID 899; active = well fitted curve in the direction sought with a large enough effect; an effect the other way counts as inactive or inconclusive; note: potency is the fitted concentration of half-maximal effect; nearly all actives have a fitted effect of over 60% in size). To be noted: recombinant CYP2C19, luciferin-H EGE luminescence; series mostly up to 11.4 µM. A digest of the protocol:
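Signal comes from luciferase acting on luciferin released by CYP2C19-mediated hydroxylation of Luciferin-H EGE, 10uM (KM). Assay mix: 5nM enzyme, 50mM KPO4; 60 min at 37C with NADPH regeneration. Data normalized against 57uM ketoconazole.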

Test [13] has as its target Cytochrome P450 3A4 (Homo sapiens) (UniProt P08684). Kind of test: qHTS Assay for Inhibitors and Substrates of Cytochrome P450 3A4 (AID 884; active = well fitted curve in the direction sought with a large enough effect; an effect the other way counts as inactive or inconclusive; note: potency is the fitted concentration of half-maximal effect; nearly all actives have a fitted effect of over 50% in size). To be noted: recombinant CYP3A4, Luciferin-PPXE luminescence; series mostly up to 57.1 µM. A digest of the protocol: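 20 nM human CYP3A4 with 25 uM Luciferin-PPXE (at KM) in 200 mM KPO4, preincubated 10 min with compound; NADPH regeneration started a 60 min RT reaction. Luciferin detected by luminescence, normalized to 57 uM ketoconazole as full inhibition.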

Test [14] in a line: Confirmation and Secondary Assay for Modulators of Hemoglobin Beta Chain Splicing at IVS2 654 locus (AID 910; active = well fitted curve in the direction sought with a large enough effect; an effect the other way counts as inactive or inconclusive;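 note: HeLa cells stably carrying EGFP split by mutant beta-globin IVS2-654 intron; % of control where 0% means no effect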). To be noted: HeLa EGFP-654 splicing reporter, GFP fluorescence, 48 h; series mostly up to 38.3 µM. The procedure, abridged: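 HeLa cells stably expressing EGFP interrupted by β-globin IVS2-654 intron, seeded overnight in Opti-MEM/2% FCS, then treated 2 days at 37 °C. Restored splicing read as total peak GFP intensity per well by laser scanning cytometry (488 nm excitation, 500–520 nm emission); 500 nM antisense PNA as control.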

The nature of test [15]: Confirmation and Secondary Assay for Modulators of Hemoglobin Beta Chain Splicing at IVS2 705 locus (AID 930; active = well fitted curve in the direction sought with a large enough effect; an effect the other way counts as inactive or inconclusive;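 note: HeLa cells stably expressing the EGFP-705 splicing reporter; GFP fluorescence per well restored by corrected splicing of the IVS2-705 intron in EGFP; % of control where 0% means no effect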). To be noted: HeLa EGFP-705 splicing reporter, GFP fluorescence, 48 h; series mostly up to 38.3 µM. A digest of the protocol:
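HeLa IVS2-705 EGFP reporter cells, 500/well, compound 2 d at 37C; correct splicing yields fluorescent EGFP. Control: 500 nM antisense PNA. Read-out: total peak GFP intensity.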

Structures are written as SMILES. A number with no mark means an inactive call. Results filed as inconclusive are left out. The source made the active and inactive calls. Unless noted, calls come from the whole dose curve; as a rule, active = well fitted curve in either direction with a large enough effect (not every such curve was filed as active); inconclusive = small, poorly fitted or top-dose-only effect, or another doubt; inactive = flat fitted curve, though single readings scatter.

Chain of 3',5'-cyclic-AMP phosphodiesterase 4B (Homo sapiens) (Q07343 whole entry, looked up): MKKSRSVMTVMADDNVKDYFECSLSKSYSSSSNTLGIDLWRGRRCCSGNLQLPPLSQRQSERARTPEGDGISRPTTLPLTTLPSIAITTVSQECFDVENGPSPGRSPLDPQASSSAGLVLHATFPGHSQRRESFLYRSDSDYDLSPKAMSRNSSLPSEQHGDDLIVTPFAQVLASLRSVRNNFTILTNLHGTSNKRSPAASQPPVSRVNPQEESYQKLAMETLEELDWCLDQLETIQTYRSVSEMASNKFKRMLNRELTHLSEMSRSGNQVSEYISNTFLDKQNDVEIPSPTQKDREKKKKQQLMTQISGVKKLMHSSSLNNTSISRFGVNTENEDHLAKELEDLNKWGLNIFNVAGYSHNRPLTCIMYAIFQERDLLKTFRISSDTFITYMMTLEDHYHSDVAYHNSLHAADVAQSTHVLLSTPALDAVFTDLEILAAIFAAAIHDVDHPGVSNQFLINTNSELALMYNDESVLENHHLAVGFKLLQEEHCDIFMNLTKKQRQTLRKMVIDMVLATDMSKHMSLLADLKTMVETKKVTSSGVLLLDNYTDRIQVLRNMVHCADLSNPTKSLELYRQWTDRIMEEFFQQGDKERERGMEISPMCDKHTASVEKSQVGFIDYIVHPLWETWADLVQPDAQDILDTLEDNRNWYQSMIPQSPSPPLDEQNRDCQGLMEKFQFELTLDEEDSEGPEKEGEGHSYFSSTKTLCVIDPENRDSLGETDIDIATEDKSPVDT
Chain of Cytochrome P450 2C19 (Homo sapiens) (P33261 whole entry, looked up): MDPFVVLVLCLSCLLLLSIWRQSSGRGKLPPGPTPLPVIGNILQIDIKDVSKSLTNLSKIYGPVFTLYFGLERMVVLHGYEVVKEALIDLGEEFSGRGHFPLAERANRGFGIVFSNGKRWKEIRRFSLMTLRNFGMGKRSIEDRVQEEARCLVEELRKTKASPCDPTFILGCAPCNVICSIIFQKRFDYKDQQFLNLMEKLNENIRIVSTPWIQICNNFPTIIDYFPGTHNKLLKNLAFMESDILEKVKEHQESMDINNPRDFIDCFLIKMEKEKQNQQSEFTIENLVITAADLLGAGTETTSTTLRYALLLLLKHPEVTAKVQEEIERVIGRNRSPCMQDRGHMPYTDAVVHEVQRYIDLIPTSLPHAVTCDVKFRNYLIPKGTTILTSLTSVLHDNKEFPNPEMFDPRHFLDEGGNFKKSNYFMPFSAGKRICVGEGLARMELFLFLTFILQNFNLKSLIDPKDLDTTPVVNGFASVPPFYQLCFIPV
Chain of Cytochrome P450 2D6 (Homo sapiens) (P10635 whole entry, looked up): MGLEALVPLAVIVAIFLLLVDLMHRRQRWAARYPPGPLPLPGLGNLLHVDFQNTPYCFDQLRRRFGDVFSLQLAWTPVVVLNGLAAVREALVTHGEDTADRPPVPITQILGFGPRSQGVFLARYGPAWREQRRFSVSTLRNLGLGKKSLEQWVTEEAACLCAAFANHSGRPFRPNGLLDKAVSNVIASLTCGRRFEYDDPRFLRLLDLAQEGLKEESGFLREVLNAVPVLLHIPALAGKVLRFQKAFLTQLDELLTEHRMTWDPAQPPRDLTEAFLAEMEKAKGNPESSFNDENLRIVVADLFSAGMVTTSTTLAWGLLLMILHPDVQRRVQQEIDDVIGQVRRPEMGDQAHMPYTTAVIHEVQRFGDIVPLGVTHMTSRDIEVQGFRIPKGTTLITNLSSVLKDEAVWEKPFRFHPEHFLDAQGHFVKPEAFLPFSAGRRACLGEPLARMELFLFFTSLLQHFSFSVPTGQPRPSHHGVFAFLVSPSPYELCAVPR
Chain of Lysosomal acid glucosylceramidase (Homo sapiens) (P04062 whole entry, looked up): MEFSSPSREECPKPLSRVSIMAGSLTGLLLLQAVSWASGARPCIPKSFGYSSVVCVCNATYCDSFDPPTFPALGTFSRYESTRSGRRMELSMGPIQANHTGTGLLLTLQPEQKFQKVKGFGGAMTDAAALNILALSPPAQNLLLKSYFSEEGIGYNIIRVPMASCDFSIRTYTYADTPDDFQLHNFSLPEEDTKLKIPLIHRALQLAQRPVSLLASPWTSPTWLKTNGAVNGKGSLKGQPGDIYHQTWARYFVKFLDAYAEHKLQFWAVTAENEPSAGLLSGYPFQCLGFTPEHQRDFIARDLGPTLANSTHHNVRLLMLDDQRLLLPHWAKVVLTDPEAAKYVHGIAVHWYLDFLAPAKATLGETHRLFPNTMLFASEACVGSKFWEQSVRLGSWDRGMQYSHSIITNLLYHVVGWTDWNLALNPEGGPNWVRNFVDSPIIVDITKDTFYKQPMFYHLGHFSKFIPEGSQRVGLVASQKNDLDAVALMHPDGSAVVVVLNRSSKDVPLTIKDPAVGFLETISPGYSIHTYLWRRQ
Chain of Glucocorticoid receptor (Homo sapiens) (P04150 whole entry, looked up, the tested form may be a part): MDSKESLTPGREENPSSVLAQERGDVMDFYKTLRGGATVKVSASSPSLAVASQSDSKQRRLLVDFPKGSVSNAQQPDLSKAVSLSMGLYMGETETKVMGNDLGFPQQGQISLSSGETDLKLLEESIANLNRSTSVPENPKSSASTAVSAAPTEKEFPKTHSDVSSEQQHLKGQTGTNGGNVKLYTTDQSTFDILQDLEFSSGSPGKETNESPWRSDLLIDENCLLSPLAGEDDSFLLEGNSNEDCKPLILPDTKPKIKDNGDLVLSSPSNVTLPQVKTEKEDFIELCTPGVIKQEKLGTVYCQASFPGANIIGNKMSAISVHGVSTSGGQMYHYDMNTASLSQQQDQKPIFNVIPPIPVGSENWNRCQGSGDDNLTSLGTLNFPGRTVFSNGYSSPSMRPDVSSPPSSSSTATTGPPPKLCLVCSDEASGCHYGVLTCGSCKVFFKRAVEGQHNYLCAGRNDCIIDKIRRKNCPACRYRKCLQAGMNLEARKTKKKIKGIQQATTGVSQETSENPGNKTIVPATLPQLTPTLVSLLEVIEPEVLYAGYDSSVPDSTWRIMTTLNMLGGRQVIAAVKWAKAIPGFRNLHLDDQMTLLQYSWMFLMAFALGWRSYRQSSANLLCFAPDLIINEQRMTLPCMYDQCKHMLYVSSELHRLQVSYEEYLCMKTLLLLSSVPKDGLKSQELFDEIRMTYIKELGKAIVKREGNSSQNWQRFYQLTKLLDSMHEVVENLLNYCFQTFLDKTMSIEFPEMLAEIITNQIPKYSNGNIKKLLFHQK
Chain of Cytochrome P450 2C9 (Homo sapiens) (P11712 whole entry, looked up): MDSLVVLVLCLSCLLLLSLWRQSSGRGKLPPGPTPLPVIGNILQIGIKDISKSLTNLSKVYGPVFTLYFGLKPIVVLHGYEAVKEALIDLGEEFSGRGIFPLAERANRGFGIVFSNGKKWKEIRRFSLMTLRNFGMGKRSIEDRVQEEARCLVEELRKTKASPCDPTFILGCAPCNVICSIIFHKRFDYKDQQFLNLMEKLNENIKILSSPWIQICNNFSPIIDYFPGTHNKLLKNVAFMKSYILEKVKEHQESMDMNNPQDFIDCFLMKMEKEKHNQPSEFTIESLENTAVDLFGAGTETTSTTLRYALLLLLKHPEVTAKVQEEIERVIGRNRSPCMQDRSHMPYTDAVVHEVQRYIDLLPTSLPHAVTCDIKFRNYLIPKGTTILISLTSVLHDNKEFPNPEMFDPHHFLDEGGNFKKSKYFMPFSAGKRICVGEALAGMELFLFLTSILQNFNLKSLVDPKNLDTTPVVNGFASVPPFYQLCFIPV

As for `COc1ccc(Cc2ccccc2C(=O)O)c2ccccc12`, the Potency in [1] was over 11.4 µM; in test [5] it was over 46 µM; in test [6] it was over 9.22 µM; in test [9], 3.98 µM (active). In addition, the figures for the activity change, negative = inhibition in test [2] and in test [3] were -1.93% and 2.8% [at 2.29 µM], respectively. For the same molecule, the activity, negative = inhibition in test [4] is -28.9%. Also, the Potency entry in test [7] and in test [8] was “inactive” in each case.

Regarding `N=c1sc2ccccc2n1CCS` (tested in a mixture with another compound), the Potency in test [1] is 4.5 µM (active); in test [3], 1 µM (active); in test [5], over 46 µM; in test [6] it was over 9.22 µM; in test [11] it was 0.316 µM (active); in test [12] it was 1.58 µM (active). The activity change, negative = inhibition in test [2] is 6.12%. The activity, negative = inhibition in test [4] is -20%. In addition, the Potency result in [7], in [8] and in test [10] was “inactive” in each case.

For `COc1ccccc1-c1ccc2ncnc(NCc3cccnc3)c2c1`, the Potency in [1] was over 11.4 µM; in test [3] it was 0.794 µM (active); in test [5], over 46 µM; in test [6] it was over 46 µM; in [13] it was 0.631 µM (active); in test [11], 7.94 µM (active). Also, the Potency in test [12] is 0.0079 µM (active). Also, in [2], the activity change, negative = inhibition is -18.5%. The activity, negative = inhibition in test [4] is -19.8%. In addition, the Potency result in test [7], in test [8] and in [10] was “inactive” throughout. Moreover, the molecule was classed as inactive in test [14] and in test [15].

In the case of `Cc1ccc2nc(N/N=C\c3cccc(C)n3)cc(C)c2c1`, the Potency is over 11.4 µM in [1]; 0.631 µM (active) in test [3]; over 46 µM in [5]; over 9.22 µM in test [6]; 3.16 µM (active) in [11]. In test [2], the activity change, negative = inhibition is -4.58%. Also, in test [4], the activity, negative = inhibition is 7.26%. The Potency result in [7], in test [8] and in test [10] was “inactive” each time.

Regarding `CO[C@@H]1/C=C\O[C@@]2(C)Oc3c(C)c(O)c4c(c3C2=O)C(=N[C@H]2CC[C@H](O)O[C@@H]2C)C=C(NC(=O)/C(C)=C\C(=O)[C@@H]2C[C@@H]2[C@@H](O)[C@H](C)[C@@H](O)[C@H](C)[C@H](OC(C)=O)[C@@H]1C)C4=O`, the Potency in test [1] was over 11.4 µM; in test [5], over 46 µM; in [6], over 9.22 µM; in test [13], 1.26 µM (active); in test [12], 2.51 µM (active). Moreover, the activity change, negative = inhibition in test [2] was 26.3%. Besides, the Potency result in test [3], in test [7], in test [8] and in [10] was “inactive” throughout. In addition, in test [4], the activity, negative = inhibition was -2.6%.

On to `c1ccc2c[n+](Cc3ccnc4ccccc34)ccc2c1`, for which the Potency was 8.58 µM (active) in [1], over 46 µM in [5], over 9.22 µM in test [6] and 3.16 µM (active) in test [11]. Also, the values for the activity change, negative = inhibition in [2] and in [3] were 12.4% and -21.8% [at 2.29 µM], respectively. Moreover, the activity, negative = inhibition in [4] was -6.6%. Besides, the Potency entry in test [7], in [8] and in [10] was “inactive” each time.

The record behind these values is PubChem BioAssay (NCATS).
